Experimental data reported in the antibiotic and cytotoxicity screens of Wong et al. (2023).
In all, about 39,000 compounds went through this assay and about 500 (1.3%) were called active. The full list was thinned out, with actives kept by preference.

System: S. aureus RN4220
Assay: growth inhibition call (relative growth <= 0.2)
Settings: 50 µM

**Q.** `Cc1noc(C)c1NC(=O)N(C)C[C@H]1Oc2ccc(NS(=O)(=O)c3ccccc3)cc2C(=O)N([C@@H](C)CO)C[C@H]1C` was tested. Which growth inhibition call did it give?
**A.** inactive

**Q.** How did the growth inhibition call turn out when `C=CC1=C(C(=O)O)N2C(=O)[C@@H](NC(=O)/C(=N\O)c3csc(N)n3)[C@H]2SC1` was run?
**A.** active

**Q.** How did the growth inhibition call turn out when `O=C(Cn1cnnn1)NC1C(=O)N2C(C(=O)O)=C(CSc3nncs3)CSC12` (stereo not drawn) was run?
**A.** active

**Q.** `C[C@@H]1CN([C@H](C)CO)C(=O)c2cc(NC(=O)Nc3cccc4ccccc34)ccc2O[C@H]1CN(C)S(=O)(=O)c1ccccc1` was tested. Which growth inhibition call did it give?
**A.** inactive

**Q.** For `C=C(NC(=O)C(=C)NC(=O)c1csc(C2=NC3c4csc(n4)C4NC(=O)c5csc(n5)C(C(C)(O)C(C)O)NC(=O)C5CSC(=N5)C(=CC)NC(=O)C(C(C)O)NC(=O)c5csc(n5)C3(CC2)NC(=O)C(C)NC(=O)C(=C)NC(=O)C(C)NC(=O)C(C(C)CC)NC2C=Cc3c(C(C)O)cc(nc3C2O)C(=O)OC4C)n1)C(N)=O` (stereo not drawn), which growth inhibition call is on record?
**A.** active

**Q.** With `COc1ccc(NC(=O)Nc2cccc3c2O[C@@H](CN(C)S(C)(=O)=O)[C@H](C)CN([C@@H](C)CO)C3=O)cc1` as the compound, how does the growth inhibition call read?
**A.** inactive

**Q.** Which growth inhibition call does the source give for `C[C@@H]1CN([C@H](C)CO)C(=O)Cc2cc(NS(=O)(=O)c3cn(C)cn3)ccc2O[C@H]1CN(C)S(C)(=O)=O` here?
**A.** inactive

**Q.** Which growth inhibition call does the source give for `C[C@H](CO)N1C[C@H](C)[C@@H](CN(C)S(=O)(=O)c2cn(C)cn2)Oc2ccc(NC(=O)NC3CCCCC3)cc2CC1=O` here?
**A.** inactive

**Q.** Which growth inhibition call does the source give for `CC[C@H]1OC(=O)[C@H](C)[C@@H](O[C@H]2C[C@@](C)(OC)[C@@H](O)[C@H](C)O2)[C@H](C)[C@@H](O[C@@H]2O[C@H](C)C[C@H](N(C)C)[C@H]2O)[C@](C)(OC)C[C@@H](C)C(=O)[C@H](C)[C@@H](O)[C@]1(C)O` here?
**A.** active

**Q.** With `O=C(N[C@@H](c1ccccc1)c1ccc2ccccc2n1)C1CCN(CCOc2ccc(Cl)cc2Cl)CC1` as the compound, how does the growth inhibition call read?
**A.** inactive

**Q.** Which growth inhibition call does the source give for `CCN(CC)CCS(=O)(=O)[C@@H]1CCN2C(=O)c3coc(n3)CC(=O)C[C@H](O)/C=C(C)/C=C\CNC(=O)/C=C/[C@@H](C)[C@H](C(C)C)OC(=O)[C@@H]12` here?
**A.** active

**Q.** How did the growth inhibition call turn out when `CCCCc1ccc(CC(=O)O)cc1` was run?
**A.** inactive

**Q.** For `C[C@@H](C[N+](C)(C)C)OC(N)=O`, which growth inhibition call is on record?
**A.** inactive

**Q.** How did the growth inhibition call turn out when `CN1C(=O)c2cc(NC(=O)C3CCOCC3)ccc2OC[C@H]2O[C@@H](CC(=O)NCc3ccccc3F)CC[C@H]21` was run?
**A.** inactive

**Q.** Which growth inhibition call does the source give for `O=C(O)c1cn(C2CC2)c2cc(N3CCC(O)(COc4ccc(N5C[C@H](CO)OC5=O)cc4F)CC3)c(F)cc2c1=O` here?
**A.** inactive

**Q.** For `COc1ccc2c3c([nH]c2c1)[C@@H](CO)N(C[C@]13CN(C1)S(=O)(=O)c1cccs1)C(=O)c1ccccc1`, which growth inhibition call is on record?
**A.** inactive

**Q.** Which growth inhibition call does the source give for `Cn1sc(=O)n(Cc2ccccc2)c1=O` here?
**A.** active

**Q.** Which growth inhibition call does the source give for `C[C@H](CO)N1C[C@H](C)[C@@H](CN(C)Cc2ccccc2C(F)(F)F)OCc2ccccc2-c2ccccc2C1=O` here?
**A.** active

**Q.** With `CO[C@H](CN(C)S(=O)(=O)c1cn(C)cn1)[C@@H](C)CN(C(=O)Nc1ccc(C(F)(F)F)cc1)[C@@H](C)CO` as the compound, how does the growth inhibition call read?
**A.** active

**Q.** For `CN(C)CC(=O)N[C@H]1CC[C@H](CCNC(=O)C2CCC2)O[C@@H]1CO`, which growth inhibition call is on record?
**A.** inactive

**Q.** With `CCN(CC)C(C)CN1c2ccccc2Sc2ccccc21.Cl` (stereo not drawn) as the compound, how does the growth inhibition call read?
**A.** inactive

**Q.** For `COc1ccc([C@@H](NC(=O)C2CCN(Cc3ccc(Oc4ccccc4)cc3)CC2)c2ccccn2)cc1`, which growth inhibition call is on record?
**A.** inactive

**Q.** How did the growth inhibition call turn out when `COc1ccc(NC(=O)N(C)C[C@H]2Oc3ncc(C#C[C@@H](C)O)cc3C(=O)N([C@@H](C)CO)C[C@H]2C)cc1` was run?
**A.** inactive

**Q.** How did the growth inhibition call turn out when `C[C@@H]1CN([C@@H](C)CO)C(=O)c2cc(NS(=O)(=O)c3cn(C)cn3)ccc2O[C@@H](C)CCCCO[C@@H]1CN(C)S(=O)(=O)c1cccs1` was run?
**A.** inactive

**Q.** How did the growth inhibition call turn out when `Cc1noc(C)c1S(=O)(=O)Nc1ccc2c(c1)C(=O)N([C@H](C)CO)C[C@H](C)[C@@H](CN(C)Cc1ccncc1)O2` was run?
**A.** inactive

**Q.** `C[C@H]1CN([C@@H](C)CO)C(=O)c2cc(NC(=O)Cc3ccccc3)ccc2O[C@H]1CN(C)C(=O)Nc1cccc2ccccc12` was tested. Which growth inhibition call did it give?
**A.** inactive

**Q.** With `Cn1cnc(S(=O)(=O)N2C[C@@H](O)COC[C@@H]3O[C@H](CC(=O)NC4CCCC4)CC[C@H]32)c1` as the compound, how does the growth inhibition call read?
**A.** inactive

**Q.** `CCCC#Cc1ccc2c(c1)O[C@H](CN(C)Cc1ccc3c(c1)OCO3)[C@H](C)CN([C@@H](C)CO)S2(=O)=O` was tested. Which growth inhibition call did it give?
**A.** inactive

**Q.** `CC(C)(C)[S@](=O)N1Cc2cc(C(=O)NCc3ccccc3F)nc(-c3cccc(-c4ccncc4)c3)c2[C@@H]1CCO` was tested. Which growth inhibition call did it give?
**A.** inactive

**Q.** With `C[C@H](CO)N1C[C@H](C)[C@H](CN(C)S(C)(=O)=O)Oc2ncc(C#CC(C)(C)O)cc2C1=O` as the compound, how does the growth inhibition call read?
**A.** inactive

**Q.** Which growth inhibition call does the source give for `C[C@@H]1CN([C@H](C)CO)C(=O)c2cc(NC(=O)Nc3cccc4ccccc34)ccc2O[C@@H](C)CCCCO[C@H]1CN(C)S(=O)(=O)c1ccc(F)cc1` here?
**A.** inactive

**Q.** For `Cc1ccc(S(=O)(=O)N(C)C[C@H]2Oc3ccc(NS(=O)(=O)c4c(C)noc4C)cc3CC(=O)N([C@H](C)CO)C[C@H]2C)cc1`, which growth inhibition call is on record?
**A.** inactive

**Q.** With `Cc1noc(C)c1S(=O)(=O)N(C)C[C@@H]1OCCCC[C@H](C)Oc2ccc(NC(=O)Nc3cccc4ccccc34)cc2C(=O)N([C@H](C)CO)C[C@H]1C` as the compound, how does the growth inhibition call read?
**A.** inactive

**Q.** For `CCC[C@@H]1C[C@@H](C(=O)N[C@H]([C@H]2O[C@H](SC)[C@H](O)[C@@H](O)[C@H]2O)[C@@H](C)Cl)N(C)C1`, which growth inhibition call is on record?
**A.** active

**Q.** How did the growth inhibition call turn out when `C[C@@H]1CCCCO[C@H](CN(C)C(=O)NC2CCCCC2)[C@@H](C)CN([C@@H](C)CO)C(=O)c2cc(NC(=O)CCC(F)(F)F)ccc2O1` was run?
**A.** inactive

**Q.** How did the growth inhibition call turn out when `O=c1c(O)nnc2n1CCN2c1ccccc1` was run?
**A.** inactive

**Q.** How did the growth inhibition call turn out when `COc1cc(OC)c(C(C)=O)c(O)c1C` was run?
**A.** inactive

**Q.** `Cc1noc(C)c1NC(=O)N(C)C[C@@H]1Oc2c(NC(=O)c3ccncc3)cccc2C(=O)N([C@@H](C)CO)C[C@H]1C` was tested. Which growth inhibition call did it give?
**A.** inactive
